# Results from PubChem BioAssay (Tox21).
# “And” between values parts separate entries of the source, which are not always exact repeats. Identical values can stand only once. Inconclusive results are not listed. Where a call stands in place of a potency, no number is given. The source holds several records for some structures; these can differ, active in one and inactive in another. The source made the active and inactive calls. Unless noted, calls come from the whole dose curve; as a rule, active = well fitted curve in the direction sought with a large enough effect in the repeat runs; inconclusive = weak or mixed curves; inactive = no such curve, though single readings can be large; an effect the other way counts as inactive or inconclusive.
# Assays:
# [1] = qHTS assay to identify small molecule agonists of the RXR signaling pathway - cell viability counter screen (AID 1159529); note: series mostly up to about 77 µM; nearly all actives have a fitted effect of over 50% in size
# In short: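 Cell viability is measured by CellTiter-Glo luminescence, 30 min at room temperature, in wells already read for beta-lactamase. Engineered HEK 293T cells (RXR-alpha-UAS-bla) are dosed 16 hr at 37 C. Tetraoctyl ammonium bromide serves as positive control.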
# [2] = qHTS assay to identify small molecule antagonists of the retinoid acid receptor (RAR) signaling pathway - cell viability counter screen (AID 1159551); note: nearly all actives have a fitted effect of over 35% in size
# In short: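 Retinol-stimulated (1 uM final) C3RL4 cells, compound 6 h, 37 C; readout CellTiter-Glo luminescence (ATP) after 30 min RT incubation.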
# [3] = qHTS assay to identify small molecule antagonists of the retinoic acid receptor (RAR) signaling pathway (AID 1159552; note: nearly all actives have a fitted effect of over 50% in size)
# In short: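 Quantitative HTS in C3RL4 RARE-luciferase reporter cells. Compounds were added with 1 uM (final) retinol; luminescence was read after 6 hr.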
# [4] = qHTS assay to identify small molecule agonists of the retinoic acid receptor (RAR) signaling pathway (AID 1159553); note: potency is the fitted concentration of half-maximal effect
# In short: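 Reporter readout comes from luciferase under RARE control in C3RL4 cells; compound exposure lasts 6 hr at 37 C in 5% CO2, and luminescence is recorded following a 30 min room-temperature incubation with reagent.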
# [5] = qHTS assay to identify small molecule antagonists of the estrogen related receptor (ERR) signaling pathway from Tox21 library - cell viability counter screen (AID 1224834); note: nearly all actives have a fitted effect of over 30% in size
# In short: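 After 17.5 h of compound exposure at 37 C, ERR cells are incubated with CellTiter-Fluor for 30 min and fluorescence intensity serves as the viability measure.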
# [6] = molecular target: Luciferin 4-monooxygenase (Photinus pyralis) (UniProt P08659); test: qHTS assay to identify small molecule inhibitors of firefly luciferase (AID 1224835); note: nearly all actives have a fitted effect of over 25% in size; note: potency is the fitted concentration of half-maximal effect
# In short: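 Biochemical qHTS: compounds run as interplate titrations against purified firefly enzyme, with D-luciferin and ATP each at its KM concentration. Light output recorded by CCD imaging.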
# [7] = qHTS assay to identify small molecule agonists of the constitutive androstane receptor (CAR) signaling pathway - cell viability counter screen (AID 1224836); note: nearly all actives have a fitted effect of over 45% in size; note: potency is the fitted concentration of half-maximal effect
# In short: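 Counter screen multiplexed with the CAR reporter readout: HepG2 cells co-transfected with hCAR and the CYP2B6-2.2kb construct receive a 15-concentration compound series and 0.75 uM PK11195 (final), then CellTiter-Fluor fluorescence is read after 23 h.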
# [8] = qHTS assay to identify small molecule antagonists of the constitutive androstane receptor (CAR) signaling pathway - cell viability counter screen (AID 1224837); note: nearly all actives have a fitted effect of over 45% in size; note: potency is the fitted concentration of half-maximal effect
# In short: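 Counter screen run in HepG2-CYP2B6-hCAR cells: 4 hr settle, compound titration (15 concentrations) with 50 nM CITCO, 23 hr at 37 C/5% CO2, CellTiter-Fluor fluorescence.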
# [9] = qHTS assay to identify small molecule antagonists of the estrogen related receptor signaling pathway with the pleiotropic PPARgamma coactivator (PGC) from Tox21 10K library - cell viability counter screen (AID 1224840; active = well fitted cell-killing curve with a large enough effect in the repeat runs, not every such curve was filed as active; note: nearly all actives have a fitted effect of over 40% in size)
# In short: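 Following seeding of 2,000 PGC/ERR cells/well and 6 hours' incubation, test compounds were delivered in DMSO. The plates then sat 17.5 hours at 37 C before a fluorogenic live-cell protease reagent (CellTiter-Fluor) was read after 30 min.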
# [10] = molecular target: Thyrotropin receptor (Homo sapiens) (UniProt P16473); test: qHTS assay to identify small molecule agonists of the thyroid stimulating hormone receptor (TSHR) signaling pathway (AID 1224843; calls by dose curve; note: nearly all actives have a fitted effect of over 45% in size)
# In short: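 TSHR-HEK293 cells in agonist mode, 30 min room-temperature step, then cAMP measured by competitive HTRF (cAMP-d2 with anti-cAMP cryptate) after 1 h at room temperature. Tested at 15 concentrations in triplicate.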
# [11] = molecular target: Nuclear receptor subfamily 1 group I member 3 (Homo sapiens) (UniProt Q14994); test: qHTS assay to identify small molecule antagonists of the constitutive androstane receptor (CAR) signaling pathway (AID 1224838);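 note: HepG2 cells stably expressing hCAR with CYP2B6 luciferase reporter stimulated by CITCO; nearly all actives have a fitted effect of over 40% in size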
# In short: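 Cell line: HepG2 double-stable for hCAR and CYP2B6-2.2kb reporter. Agonist: CITCO, 50 nM final. Compounds: 15 concentrations, 24 h, 37 C. Detection: ONE-Glo luminescence.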
# [12] = qHTS assay to identify small molecule antagonists of the estrogen related receptor signaling pathway with the pleiotropic PPARgamma coactivator (PGC) from Tox21 10K library (AID 1224841; call rule not given here; note: actives are mostly falling curves and most rising ones were filed inactive; nearly all actives have a fitted effect of over 50% in size; note: potency is the fitted concentration of half-maximal effect)
# In short: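 qHTS antagonist format: PGC/ERR cells, 2k/well, compound in DMSO by pin transfer after 6 h attachment, 18 h treatment at 37 C, One-Glo luminescence read at 30 min.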
# [13] = qHTS assay to identify small molecule agonists of the estrogen related receptor signaling pathway with the pleiotropic PPARgamma coactivator (PGC) from Tox21 10K library (AID 1224842); note: nearly all actives have a fitted effect of over 15% in size
# In short: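 PGC/ERR reporter cell line, 2,000 cells per well, incubated 6 h at 37 C before 23 nL compound in DMSO was added. After 18 h at 37 C, One-Glo luminescence read following 30 min at room temperature.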
# [14] = molecular target: Nuclear receptor subfamily 1 group I member 3 (Homo sapiens) (UniProt Q14994); test: qHTS assay to identify small molecule agonists of the constitutive androstane receptor (CAR) signaling pathway (AID 1224839); note: series mostly up to about 92 µM; nearly all actives have a fitted effect of over 15% in size
# In short: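 A 15-concentration quantitative screen uses HepG2 cells co-transfected stably with human CAR and CYP2B6-2.2kb reporter. Treatment lasts 24 h with 0.75 uM PK11195 final present; ONE-Glo luminescence is the signal.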
# [15] = qHTS assay to identify small molecule antagonists of the estrogen related receptor (ERR) signaling pathway - cell viability counter screen (AID 1224818); note: series mostly up to about 46 µM
# In short: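 After a 6 h pre-incubation, ERR cells were dosed by pin tool with compounds, positive/negative controls or DMSO alone. Following 17.5 h at 37 C and 30 min with CellTiter-Fluor, fluorescence was recorded.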
# [16] = qHTS assay to identify small molecule antagonists of the estrogen related receptor signaling pathway with the pleiotropic PPARgamma coactivator (PGC) cell viability counter screen (AID 1224822; note: series mostly up to about 46 µM)
# In short: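 PGC/ERR cells were plated at 2,000 per well and allowed 6 h to settle before compound addition. Following 17.5 h at 37 C, CellTiter-Fluor reagent was added and fluorescence was read 30 min later.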
# [17] = qHTS assay to identify small molecule antagonists of the estrogen related receptor (ERR) signaling pathway (AID 1224819;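 note: luminescence from an ERR-driven luciferase reporter measured with One-Glo reagent; series mostly up to about 46 µM; nearly all actives have a fitted effect of over 50% in size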)
# In short: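 Luminescence readout (One-Glo, 30 min, RT) of ERR cell line after 18 h compound exposure at 37 C; cells seeded 2,000/well, pre-incubated 6 h, compounds pinned from DMSO stocks.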
# [18] = qHTS assay to identify small molecule agonists of the estrogen related receptor (ERR) signaling pathway (AID 1224820)
# In short: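 Cells: ERR line from NTP, 2,000/well. Pre-incubation 6 h, 37 C/5% CO2. Compound (DMSO) pin transfer, 18 h 37 C. One-Glo, 30 min RT, luminescence.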
# [19] = tested on: estrogen-related receptor alpha (ERRalpha) with PGC-1alpha coactivator, human; test: qHTS assay to identify small molecule antagonists of the estrogen related receptor signaling pathway with the pleiotropic PPARgamma coactivator (PGC) (AID 1224821; calls by dose curve)
# In short: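 Luminescent read-out (One-Glo, 30 min at room temperature) following 18 h treatment of PGC/ERR cells at 37 C with compounds delivered in DMSO. Cells had settled 6 h at 37 C/5% CO2 before dosing.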
# [20] = qHTS assay to identify small molecule agonists of the estrogen related receptor signaling pathway with the pleiotropic PPARgamma coactivator (PGC) (AID 1224823)
# In short: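 Steps: plate PGC/ERR cells at 2,000 cells/well; incubate 6 h, 37 C/5% CO2; pin-transfer compounds (DMSO); incubate 18 h, 37 C; add One-Glo; 30 min RT; read luminescence.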
# Chain of Nuclear receptor subfamily 1 group I member 3 (Homo sapiens) (Q14994 whole entry, looked up): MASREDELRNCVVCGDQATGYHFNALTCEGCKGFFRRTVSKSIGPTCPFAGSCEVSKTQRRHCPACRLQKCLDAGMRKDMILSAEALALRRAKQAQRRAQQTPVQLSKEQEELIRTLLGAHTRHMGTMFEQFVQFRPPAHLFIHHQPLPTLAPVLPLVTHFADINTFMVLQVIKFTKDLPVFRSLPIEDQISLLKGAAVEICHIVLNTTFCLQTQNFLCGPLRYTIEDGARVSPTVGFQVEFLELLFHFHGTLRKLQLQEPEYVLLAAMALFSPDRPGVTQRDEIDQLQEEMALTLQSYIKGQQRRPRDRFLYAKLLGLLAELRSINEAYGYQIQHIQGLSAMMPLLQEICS
# Chain of Luciferin 4-monooxygenase (Photinus pyralis) (P08659 whole entry, looked up): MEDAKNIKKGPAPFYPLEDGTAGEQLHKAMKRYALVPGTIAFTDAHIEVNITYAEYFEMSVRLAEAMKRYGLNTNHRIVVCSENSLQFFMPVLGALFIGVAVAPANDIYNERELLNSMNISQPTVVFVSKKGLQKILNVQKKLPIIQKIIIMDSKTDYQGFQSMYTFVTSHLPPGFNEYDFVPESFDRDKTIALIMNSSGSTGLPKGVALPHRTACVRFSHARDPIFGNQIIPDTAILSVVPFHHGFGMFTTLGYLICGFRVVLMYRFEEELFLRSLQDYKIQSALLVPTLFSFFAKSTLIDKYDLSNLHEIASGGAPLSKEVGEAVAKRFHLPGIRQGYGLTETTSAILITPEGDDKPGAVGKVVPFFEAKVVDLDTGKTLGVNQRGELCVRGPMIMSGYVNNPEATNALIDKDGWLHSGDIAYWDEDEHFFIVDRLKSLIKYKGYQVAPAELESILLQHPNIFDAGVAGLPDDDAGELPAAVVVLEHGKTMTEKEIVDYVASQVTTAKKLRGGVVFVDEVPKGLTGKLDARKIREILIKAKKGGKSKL
# Chain of Thyrotropin receptor (Homo sapiens) (P16473 whole entry, looked up): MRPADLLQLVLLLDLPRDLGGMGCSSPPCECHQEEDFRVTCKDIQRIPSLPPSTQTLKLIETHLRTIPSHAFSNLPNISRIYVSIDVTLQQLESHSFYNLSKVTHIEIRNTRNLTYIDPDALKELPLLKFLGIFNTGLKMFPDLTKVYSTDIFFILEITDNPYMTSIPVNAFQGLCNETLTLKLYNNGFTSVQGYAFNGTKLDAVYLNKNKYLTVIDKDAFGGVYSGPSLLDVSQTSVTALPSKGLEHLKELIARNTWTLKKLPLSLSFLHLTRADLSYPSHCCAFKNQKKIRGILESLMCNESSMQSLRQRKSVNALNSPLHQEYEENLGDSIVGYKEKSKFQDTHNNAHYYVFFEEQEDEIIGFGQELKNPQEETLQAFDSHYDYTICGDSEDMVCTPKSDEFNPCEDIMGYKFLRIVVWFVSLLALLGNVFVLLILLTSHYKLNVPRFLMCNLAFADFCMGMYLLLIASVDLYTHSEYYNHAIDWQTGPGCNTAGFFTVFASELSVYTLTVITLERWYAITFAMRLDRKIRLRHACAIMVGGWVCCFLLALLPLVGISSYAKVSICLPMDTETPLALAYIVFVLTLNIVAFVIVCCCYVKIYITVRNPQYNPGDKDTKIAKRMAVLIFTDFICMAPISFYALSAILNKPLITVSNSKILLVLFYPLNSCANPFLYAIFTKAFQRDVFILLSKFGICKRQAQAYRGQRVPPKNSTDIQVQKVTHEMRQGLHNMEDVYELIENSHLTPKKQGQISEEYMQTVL
smiles,measurement,setting,value
NC(=S)NNC(N)=S,outcome,[1],inactive
same,outcome,[2],inactive
same,outcome,[3],inactive
same,Potency,[4],inactive
same,Potency,[5],inactive
same,Potency,[6],inactive
same,Potency,[7],inactive
same,Potency,[8],inactive
same,Potency,[9],inactive
same,outcome,[10],inactive
CC(CCl)OP(=O)(OC(C)CCl)OC(C)CCl (centres undefined),outcome,[1],inactive
same,outcome,[2],inactive
same,outcome,[3],inactive
same,Potency,[4],inactive
same,Potency,[5],inactive
same,Potency,[6],inactive
same,Potency,[7],inactive
same,Potency,[8],inactive
same,outcome,[11],inactive
same,Potency,[9],inactive
same,Potency,[12],38.6 µM (active) and inactive
same,outcome,[13],inactive
same,outcome,[10],inactive
NCCNCCN,outcome,[1],inactive
same,outcome,[2],inactive
same,outcome,[3],inactive
same,Potency,[4],inactive
same,Potency,[5],inactive
same,Potency,[6],inactive
same,Potency,[7],inactive
same,outcome,[11],inactive
same,Potency,[14],inactive
same,Potency,[9],inactive
same,Potency,[12],inactive
same,outcome,[13],inactive
CCCCCCCO,outcome,[1],inactive
same,outcome,[2],inactive
same,outcome,[3],inactive
same,Potency,[4],inactive
same,Potency,[6],inactive
same,Potency,[7],inactive
same,Potency,[8],inactive
same,outcome,[11],inactive
same,Potency,[14],inactive
same,outcome,[10],inactive
CCO[Si](CCC#N)(OCC)OCC,outcome,[1],inactive
same,outcome,[2],inactive
same,Potency,[5],inactive
same,Potency,[6],inactive
same,Potency,[7],inactive
same,Potency,[8],inactive
same,Potency,[9],inactive
CN/C(=C\[N+](=O)[O-])NCCSCc1csc(CN(C)C)n1,outcome,[1],inactive
same,outcome,[2],inactive
same,Potency,[5],inactive
same,Potency,[7],inactive
same,Potency,[8],inactive
same,outcome,[11],inactive
same,Potency,[14],inactive
same,outcome,[10],inactive
Nc1ccc(Cl)c(N)c1,outcome,[1],inactive
same,outcome,[2],inactive
same,outcome,[3],inactive
same,Potency,[4],68.6 µM (active)
same,Potency,[6],inactive
same,Potency,[7],inactive
same,Potency,[8],inactive
same,Potency,[9],inactive
same,outcome,[10],inactive
C[C@]12CCC(=O)C=C1CC[C@@H]1[C@@H]2[C@@H](O)C[C@@]2(C)[C@H]1CC[C@]2(O)C(=O)CO,outcome,[1],inactive
same,outcome,[3],inactive
same,Potency,[4],inactive
same,outcome,[15],inactive
same,outcome,[16],inactive
same,Potency,[6],inactive
same,Potency,[7],inactive
same,Potency,[8],inactive
same,Potency,[14],inactive
same,Potency,[9],inactive
same,outcome,[10],inactive
CC(CCO)CC(C)(C)C (centres undefined),outcome,[1],inactive
same,outcome,[2],inactive
same,outcome,[3],inactive
same,Potency,[4],inactive
same,Potency,[6],inactive
same,Potency,[7],inactive
same,Potency,[8],inactive
same,Potency,[9],inactive
same,outcome,[10],inactive
CC(C)OP(=O)(CP(=O)(OC(C)C)OC(C)C)OC(C)C,outcome,[1],inactive
same,outcome,[2],inactive
same,Potency,[6],inactive
same,Potency,[7],inactive
same,Potency,[8],inactive
same,outcome,[11],inactive
same,Potency,[14],inactive
same,Potency,[9],inactive
O=S(=O)(O)c1ccc(N=Nc2c(O)ccc3cc(S(=O)(=O)O)ccc23)cc1,outcome,[1],inactive
same,outcome,[2],inactive
same,outcome,[3],inactive
same,Potency,[4],inactive
same,Potency,[7],54.7 µM (active) and 30.6 µM (active)
same,Potency,[8],54.7 µM (active) and 27.3 µM (active)
same,outcome,[11],inactive
same,Potency,[14],inactive
same,Potency,[12],27.4 µM (active) and inactive
same,outcome,[13],inactive
O=S(=O)(O)c1ccccc1,outcome,[1],inactive
same,outcome,[2],inactive
same,outcome,[3],inactive
same,Potency,[4],inactive
same,Potency,[7],inactive
same,Potency,[8],inactive
same,Potency,[9],inactive
same,Potency,[12],inactive
same,outcome,[13],inactive
same,outcome,[10],inactive
CCCOC(=O)c1ccccc1,outcome,[1],inactive
same,outcome,[2],inactive
same,Potency,[5],inactive
same,Potency,[6],inactive
same,Potency,[7],inactive
same,Potency,[8],inactive
same,outcome,[11],inactive
same,Potency,[14],inactive
same,Potency,[9],inactive
same,Potency,[12],inactive
same,outcome,[13],inactive
same,outcome,[10],inactive
CC(C)(Oc1ccc(CCNC(=O)c2ccc(Cl)cc2)cc1)C(=O)O,outcome,[1],inactive
same,outcome,[2],inactive
same,outcome,[15],inactive
same,outcome,[17],inactive
same,outcome,[18],inactive
same,outcome,[19],inactive
same,outcome,[16],inactive
same,outcome,[20],inactive
same,Potency,[5],inactive
same,Potency,[6],35.6 µM (active)
same,Potency,[7],inactive
same,outcome,[11],inactive
same,Potency,[14],inactive
same,Potency,[9],inactive
same,Potency,[12],inactive
same,outcome,[13],inactive
same,outcome,[10],inactive
CCNc1ccccc1,outcome,[1],inactive
same,outcome,[2],inactive
same,outcome,[3],inactive
same,Potency,[4],inactive
same,Potency,[6],28.8 µM (active) and inactive
same,Potency,[7],inactive
same,Potency,[8],inactive
same,outcome,[11],inactive
same,Potency,[14],inactive
same,outcome,[10],inactive
CNC(=S)N(C)C,outcome,[1],inactive
same,outcome,[3],inactive
same,Potency,[4],inactive
same,Potency,[5],inactive
same,Potency,[6],inactive
same,Potency,[7],inactive
same,Potency,[8],inactive
same,outcome,[11],inactive
same,Potency,[14],inactive
same,Potency,[9],inactive
CCCCCCCCCCCC(=O)OC,outcome,[1],inactive
same,outcome,[2],inactive
same,Potency,[5],inactive
same,Potency,[6],inactive
same,Potency,[7],inactive
same,outcome,[11],inactive
same,Potency,[14],inactive
same,Potency,[9],inactive
same,outcome,[10],inactive
C=CCc1ccc(OC)c(OC)c1,outcome,[1],inactive
same,outcome,[2],inactive
same,Potency,[5],inactive
same,Potency,[6],inactive
same,Potency,[7],inactive
same,Potency,[8],inactive
same,Potency,[9],inactive
same,outcome,[10],inactive
O=C(O)c1ccc(S(=O)(=O)N(Cl)Cl)cc1,outcome,[1],inactive
same,outcome,[2],inactive
same,outcome,[3],inactive
same,Potency,[4],inactive
same,Potency,[6],inactive
same,Potency,[7],inactive
same,Potency,[8],inactive
same,outcome,[11],inactive
same,Potency,[14],inactive
same,outcome,[10],inactive
O=C(O)/C=C/C(=O)O,outcome,[1],inactive
same,outcome,[2],inactive
same,Potency,[6],inactive
same,Potency,[7],inactive
same,outcome,[11],inactive
same,outcome,[10],inactive
